High-throughput results deposited in PubChem by National Center for Advancing Translational Sciences (NCATS).
An excerpt weighted towards active compounds, which were near 11% of everything screened.
FLuc inh: Firefly luciferase inhibition profiling of diverse chemical library using quantitative high-throughput screening; Luciferin 4-monooxygenase (Photinus pyralis), P08659; purified P. pyralis luciferase, luminescence, biochemical; Potency, µM (titrated, usually from 115 µM), most hits filed as inhibitors; 2.5% of 76,000 active; AID 1347043, 2019; further: nearly all actives have a fitted effect of over 65% in size
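Luminescence read by CCD imager after adding enzyme (10nM final) to wells holding compound, titrated in qHTS. Substrates 10uM each D-luciferin and ATP; buffer 50mM Tris acetate pH 7.5, 10mM Mg acetate, Tween-20, BSA.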
HEK cytotox: Cytotoxic Profiling in HEK 293 Cell Line of Diverse Libraries Using Quantitative High-Throughput Screening; HEK 293 viability, ATP luminescence (CellTiter-Glo), 48-72 h; Potency, µM (top dose mostly 115 µM), for inactives: top-dose activity change, negative = cytotoxicity, actives largely listed as inhibitors; 6.6% of 94,000 active; further: nearly all actives have a fitted effect of over 60% in size
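HEK 293 seeded at 250 cells/well receive compound via pintool. After 48 or 72 hr at 37 degree Celsius, 5% CO2 and 95% humidity, CellTiter-Glo is dispensed and luminescence read following 10 min at room temperature.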
NPR1 antag: Natriuretic polypeptide receptor (hNpr1) antagonism - Primary qHTS | Atrial natriuretic peptide receptor 1 (Homo sapiens), P16066 | HEK293 hNpr1 GloSensor cGMP, ANP-stimulated luminescence | Potency, µM (doses to about 46.3 µM), for the others: top-dose activity change, negative = inhibition, hits mostly inhibitors | 1.6% of 76,000 active; calls by dose curve; further: nearly all actives have a fitted effect of over 60% in size
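Compound pre-incubated 30 min at room temperature on GloSensor-loaded HEK293 cells stably carrying hNpr1 and the pGS-40F cGMP biosensor. Stimulation uses hNppA at 0.1 nM final; luminescence is taken at baseline and 20 min post-agonist.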
NIH3T3 tox: Cytotoxic Profiling in NIH 3T3 Cell Line of Diverse Libraries Using Quantitative High-Throughput Screening | NIH 3T3 viability, CellTiter-Glo ATP luminescence, 48-72 h | Potency, µM (series often up to 96.7 µM), without a hit: top-dose activity change, negative = cytotoxicity, usual class: inhibitors | 4.3% of 94,000 active; further: nearly all actives have a fitted effect of over 55% in size
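Cytotoxicity was measured by CellTiter-Glo ATP luminescence after 48 or 72 h compound exposure at 37 °C. Mouse NIH 3T3 fibroblasts were seeded at 400 cells/well and dosed by 23 nL pin transfer.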
Starred values were filed as active, the others as inactive; i = inactive; ? = inconclusive; / = not tested or not shown; ! = not confirmed by another sample; [ ] = another dose, or the depositor's remark. Unless noted, the call rests on the fitted dose curve; in most records, active means well fitted curve in the direction sought with a large enough effect; inconclusive means small, poorly fitted or top-dose-only effect, or another doubt; inactive means no such curve, though single readings can be large; an effect the other way counts as inactive or inconclusive. On the % scale 0 is the no-effect control and ±100 the full control effect; potency means the concentration at half of the fitted maximal effect.

SMILES | FLuc inh | HEK cytotox | NPR1 antag | NIH3T3 tox
Cc1ccccc1-c1ccc2c(n1)CN(CCOc1ccccc1)C(=O)CO2 | i | ? | -21.4%[70.6 µM] | ?
Cc1noc(C)c1[S+](=O)([O-])NC1CCN(C(=O)c2ccc(-c3ncccc3C#N)cc2)CC1 | / | 4.8% | / | ?
COc1ccc(C(=O)N2CCC(C(=O)N3CCCC3c3nc4ccncc4[nH]3)CC2)cc1 (stereo not drawn) | / | -8.5% | / | -4.8%
O=C1NC2(CCN(Cc3ccsc3)C2)COc2ccccc21 (stereo not drawn) | i | ? | 4.3%[70.6 µM] | 39.8µM*
COc1cccc(CN2CCCn3nc(C)c(-c4ccccc4[S+](C)(=O)[O-])c32)c1 | i | ? | -14.6%[70.6 µM] | ?
CCOCCOC1CCN(C(=O)c2cccc3[nH]ccc23)CC1 | 35.5µM* | -1.6% | -1.3% | i
COc1ccc(-c2noc([C@@H]3C[C@@H](O)CN3Cc3ccc(F)cc3)n2)cc1 | 44.7µM* | ? | -9.5%[70.6 µM] | -16.7%[174 µM]
Cc1cnc(C2CCN(S(C)(=O)=O)C2)n1Cc1ccc(F)cc1 (stereo not drawn) | / | 1.3% | / | -16.2%
Cc1ccsc1C(=O)N1CCC2(CC1)C(=O)N(c1cccc(F)c1)C2c1ccccc1 (stereo not drawn) | / | 25.1µM* | / | ?
O=C1NC2(CCN(Cc3ccc(F)cc3)CC2)COc2ccccc21 | i | 63.1µM* | 8.2%[70.6 µM] | -22.0%[138 µM]
COc1cccc(C(=O)NC2CCCN(c3cc(-c4ccc(F)cc4)[nH]n3)C2)c1 (stereo not drawn) | ? | ? | -17.0% | 44.7µM*
COc1cccc(-c2ccc(C(=O)NCCNC(=O)c3ccc(Cl)nc3)cc2)c1 | / | ? | / | -13.4%
CNC(=O)c1cc(C)nc2onc(C3CCCN3C(C)=O)c12 (stereo not drawn) | / | ? | / | i
Cc1cnc(CC2CCN(S(=O)(=O)c3ccc4c(c3)CCC4)C2)n1CC1CC1 (stereo not drawn) | i | 50.1µM* | ? | ?
Cc1nccn1-c1ccc(CNC(=O)C(c2ccc(F)cc2)N(C)C)cc1 (stereo not drawn) | i | -29.5% | 1.9% | -17.3%
O=C(NC[C@H]1Cn2c(-c3ccc(Cl)cc3)cnc2CO1)c1cccnc1 | ? | 22.4µM* | -4.4%[70.6 µM] | ?
O=[S+]([O-])(c1ccccc1)N1CC2(COCCN(c3nccc(C(F)(F)F)n3)C2)C1 | i | 89.1µM* | -5.0%[70.6 µM] | ?
CN1CC(=O)N(c2cccnc2)Cc2c1ncnc2N1CCC(c2ccccc2)CC1 | i | ? | -3.8% | ?
O=C(NCC(=O)N1CCN(c2ccccn2)CC1)c1cc2ccccc2[nH]1 | ? | 3.5% | 6.4% | 3.6%
CN1CCCC2(C1)CN(C)c1ccc(C(=O)Nc3ccccc3)cc12 (stereo not drawn) | i | ? | -0.1%[70.6 µM] | ?
O=C(c1ccc(C(F)(F)F)cc1)N1CCC2(C1)C(=NC1CCCCC1)NC(=O)N2c1cccnc1 (stereo not drawn) | / | i | / | -2.0%
Cc1ccc(-c2cn3c(n2)CO[C@@H](CNC(=O)NCc2ccccc2)C3)cc1 | 70.8µM* | ? | 0.1%[70.6 µM] | -16.7%[138 µM]
COc1cccc(C(=O)NCCNC(=O)c2cccc(-c3ccc(SC)cc3)c2)c1 | / | ? | / | -11.0%
COc1ccc(Nc2ccnc(N3CCC(NC(=O)c4ccccn4)CC3)n2)cc1 | / | ? | / | 39.8µM*
CC(=O)Nc1cccc(-c2cnc3n[nH]c(-c4sccc4C)c3n2)c1 | ? | 31.6µM* | ? | ?
SMILES | FLuc inh | HEK cytotox | NPR1 antag | NIH3T3 tox
COc1ccc(F)cc1-c1ccc(CN2CCC(NC(=O)c3ccc(Cl)cc3)C2)cc1 (stereo not drawn) | / | ? | / | 14.1µM*
O=C(NCCc1ccccc1)Nc1cnc2c(c1)CCC2 | / | i | / | -11.9%
Cc1[nH]nc(CCC(=O)N2CC[C@H](N3CCOCC3)[C@H](CCC(=O)O)C2)c1C | i | -9.1% | 2.0% | 0.1%
CNC(=O)c1cccc(-c2cnc(Nc3cccnc3)c3c2CCO3)c1 | 25.1µM* | ? | -1.6%[70.6 µM] | ?
Cn1c(=O)cc(C(=O)NC2CCCc3c2[nH]c2ccc(Cl)cc32)c2ccccc21 (stereo not drawn) | i | 31.6µM* | -0.3% | ?
Cc1ccc(-c2noc([C@@H]3C[C@@H](O)CN3Cc3cccnc3)n2)cc1F | ? | 63.1µM* | ? | ?
O=S(=O)(Cc1ccccc1)NC[C@H]1Cn2cc(-c3ccccc3)nc2CO1 | ? | ? | 4.8%[70.6 µM] | -17.9%[138 µM]
COC(=O)CNC(=O)C1CCCN(Cc2cccc(-c3ccccc3OC)c2)C1 (stereo not drawn) | / | -25.6% | / | ?
COc1ccc(OC)c(CN2CCC3(CC2)OC(=O)N(Cc2ccc(O)cc2)C3(C)c2ccccc2)c1 (stereo not drawn) | i | ? | ? | ?
CCNC(=O)Cc1ccc(N(Cc2cccc(F)c2)C(=O)c2ccco2)cc1 | i | ? | -2.7% | -16.6%
O=C(NCc1ccccc1F)c1nc2cccnc2n(Cc2ccccc2)c1=O | / | 79.4µM* | / | ?
COc1ccc(CC(=O)N2CCC(N3C(=O)c4c(c(C)nn4-c4ccccc4)C3C(C)C)C2)cc1 (stereo not drawn) | / | ? | / | 39.8µM*
Cc1nc(CNC(=O)CC2C(=O)NCCN2Cc2ccccn2)n[nH]1 (stereo not drawn) | i | -24.7% | 1.2% | ?
CCOc1cc(C(=O)N2CCN(c3cc(-c4ccc(Cl)cc4)[nH]n3)CC2)cc(OCC)c1OCC | i | 35.5µM* | -5.0% | 31.6µM*
COc1ccc(C(=O)NC2CCCN(c3cc(-c4ccccc4)[nH]n3)C2)cc1 (stereo not drawn) | 25.1µM* | ? | 0.0% | ?
O=C(c1ccc(C(F)(F)F)cc1)N1CCC2(CC1)C(=NC1CCCC1)NC(=O)N2c1cccnc1 | / | i | / | 35.5µM*
O=C(c1ccc[nH]1)N1CCN(C(=O)c2nnn3c2COC(c2ccc(Cl)cc2)C3)CC1 (stereo not drawn) | i | -19.2% | -1.9% | -10.6%
O=C(N[C@H]1CCN2C(=O)c3cc(-c4ccc(Cl)cc4)ccc3NC(=O)[C@H]12)c1cnccn1 | i | 79.4µM* | 0.4% | ?
CCN1C[C@H]2COc3cc(OC)ccc3[C@H]2N(C(=O)c2ccc(C)cc2)CCC1=O | / | -19.2% | / | ?
CCOc1ccccc1C(=O)N1CCN(c2cc(-c3ccc(Cl)cc3)[nH]n2)CC1 | i | 35.5µM* | -28.2% | 17.8µM*
CC1=C[C@@H](CNC(=O)CCC(=O)O)[C@H](C(C)C)C[C@H]1Cc1nc2ccccc2[nH]1 | i | -14.7%[172 µM] | -6.3%[70.6 µM] | ?
COC(=O)N1CCCC1C(=O)N1CCC(c2ccccc2)CC1 (stereo not drawn) | / | -18.4%[172 µM] | / | -19.9%[138 µM]
O=C(NC[C@H]1Cn2c(-c3ccc(F)cc3)cnc2CO1)c1cccnc1 | ? | -18.9%[172 µM] | -2.6%[70.6 µM] | -29.5%[138 µM]
Cc1noc([C@@H]2C[C@H](NC(=O)Nc3cccc(F)c3)CN2C)n1 | i | -20.3%[172 µM] | 3.1%[70.6 µM] | ?
